The text below walks through data of PubChem BioAssay (Tox21).

Results filed as inconclusive are left out. A call without a number means that no potency is given here. A number with no mark means an inactive call. Active and inactive are the calls of the source. Calls follow the shape of the dose curve; as a rule, active = well fitted inhibition curve with a large enough effect in the repeat runs; inconclusive = weak or mixed curves; inactive = flat fitted curve, though single readings scatter.
Potency is read from the fitted curve at half-maximal effect.

Chain of Voltage-gated inwardly rectifying potassium channel KCNH2 (Homo sapiens) (Q12809 whole entry, looked up): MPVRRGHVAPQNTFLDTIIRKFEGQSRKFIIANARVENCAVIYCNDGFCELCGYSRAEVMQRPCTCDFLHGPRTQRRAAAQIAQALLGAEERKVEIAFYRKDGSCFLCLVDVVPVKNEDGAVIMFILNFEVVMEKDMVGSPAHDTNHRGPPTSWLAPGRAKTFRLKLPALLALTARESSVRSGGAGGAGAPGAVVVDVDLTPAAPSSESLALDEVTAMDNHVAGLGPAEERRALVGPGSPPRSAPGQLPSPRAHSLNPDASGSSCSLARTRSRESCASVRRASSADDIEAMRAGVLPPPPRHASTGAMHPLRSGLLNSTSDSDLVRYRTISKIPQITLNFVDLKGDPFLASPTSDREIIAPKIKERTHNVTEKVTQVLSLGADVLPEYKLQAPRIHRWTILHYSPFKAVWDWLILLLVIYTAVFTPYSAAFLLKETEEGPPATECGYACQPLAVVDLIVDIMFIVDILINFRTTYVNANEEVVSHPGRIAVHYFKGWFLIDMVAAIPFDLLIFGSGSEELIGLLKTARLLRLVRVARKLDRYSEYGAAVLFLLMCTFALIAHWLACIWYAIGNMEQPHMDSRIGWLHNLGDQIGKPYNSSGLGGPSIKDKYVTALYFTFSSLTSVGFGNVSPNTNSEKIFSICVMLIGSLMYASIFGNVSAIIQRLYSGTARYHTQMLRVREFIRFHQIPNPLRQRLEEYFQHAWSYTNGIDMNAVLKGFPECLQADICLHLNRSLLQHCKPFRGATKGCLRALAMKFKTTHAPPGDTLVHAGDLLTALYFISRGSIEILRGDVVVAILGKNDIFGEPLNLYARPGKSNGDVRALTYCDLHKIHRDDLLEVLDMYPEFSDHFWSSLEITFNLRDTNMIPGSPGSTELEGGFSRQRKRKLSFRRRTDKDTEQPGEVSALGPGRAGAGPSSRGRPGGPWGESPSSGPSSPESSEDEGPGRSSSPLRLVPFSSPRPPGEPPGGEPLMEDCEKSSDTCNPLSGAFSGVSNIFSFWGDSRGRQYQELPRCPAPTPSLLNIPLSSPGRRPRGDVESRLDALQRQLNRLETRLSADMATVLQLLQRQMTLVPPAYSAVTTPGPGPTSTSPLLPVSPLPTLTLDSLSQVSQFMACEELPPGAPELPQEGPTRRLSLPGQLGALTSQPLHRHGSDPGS

This assay deals with Voltage-gated inwardly rectifying potassium channel KCNH2 (Homo sapiens) (UniProt Q12809). As to the kind of experiment: Human Ether-a-go-go-Related Gene (hERG) channel small molecule antagonists: fluorescence cell-based qHTS assay (AID 1671200). Also: nearly all actives have a fitted effect of over 50% in size. The note with it: hERG-U2OS cells, FluxOR thallium flux fluorescence; series mostly up to 76.8 µM. From the text:
National Center for Advancing Translational Sciences [NCATS]
U.S. Environmental Protection Agency [EPA]
National Institutes of Environmental Health Sciences [NIEHS]
National Toxicology Program [NTP]
U.S. Food and Drug Administration [FDA]
Mutations in the hERG channel cause Long QT (LQT) syndrome. LQT syndrome is a cardiac disorder which can cause ventricle arrhythmia and sudden death. Additionally, compounds which block the hERG channel can cause acquired LQT syndrome. Several FDA approved drugs have been removed from the market due to their hERG blocking activity. A cell-based hERG channel inhibition assay can be used to screen chemical compounds that inhibit hERG channel. This assay measures hERG channel activity using thallium ions as surrogate ions to measure potassium into the cells.
Tox21 Assay Protocol Summary:
hERG-U2OS cells were resuspended in culture medium and dispensed into 1536-well, black wall/clear-bottom plates at 1000cells/well/3uL using a Multidrop Combi dispenser (Thermo Fisher, Waltham, MA). After plates were incubated at 37 C overnight, 3 uL of Loading Buffer provided by FluxOR II Potassium Ion Channel Assay kit (Thermo, Carlsbad, CA) was added to each well. The assay plates were then incubated at room temperature in the dark for 1h. […] After the assay plates were incubated at room temperature for 10 min, 1 uL of Stimulus Buffer provided by FluxOR II Potassium Ion Channel Assay kit was added into each well and fluorescence intensity (480nm excitation/540nm emission) was continuously measured for 2 min at 1 second intervals using a Functional Drug Screening System (FDSS) 7000EX kinetic plate reader (Hamamatsu, Japan).
Turning to `O=S(=O)(O)c1cc(O)ccc1O`, the Potency result is “inactive”.
Same read-out and setting: with `CCCCOC(=O)C(C)OC(=O)CCC` (stereo not given) the entry was “inactive”; with `Nc1nc(=O)n([C@@H]2O[C@H](CO)[C@@H](O)[C@@H]2F)cc1I`, “inactive”; with `CCCCCC1CCCC(=O)O1` (stereo not given), “inactive”.
Regarding `Cc1cc(C)cc([N+](=O)[O-])c1`, the Potency entry is “inactive”.
On the same count and under the same terms, for `Cc1ccccc1N1CCN(CCc2nnc3n2CCCC3)CC1` the value was “inactive”; for `O=C1NC2NC(=O)NC2N1` (stereo not given), “inactive”.
Still for that read-out and setting: with `CCN(CC)C(=O)C1CN2CCc3cc(OC)c(OC)cc3C2CC1OC(C)=O` (stereo not given) the entry was “inactive”.
The same measure, in the same setting: with `CCCC(C)CC` (stereo not given) the entry was “inactive”; with `C=C(C)C(=O)OC`, “inactive”; with `CC(C)COC(=O)CC(C(=O)OCC(C)C)S(=O)(=O)O` (stereo not given), “inactive”.
In the case of `C=C[Si](C)(C)O[Si](C)(C)C=C`, the Potency result was “inactive”.
The same measure, in the same setting: for `CC(C)CCCC(C)CC=O` (stereo not given) the value was “inactive”; for `Oc1ccccc1Cc1ccccc1O`, “inactive”.
Turning to `C=CCOCC(CO)(COCC=C)COCC=C`, the Potency entry was “inactive”.
On the same count and under the same terms, for `CCCCCCCCCCCCCCCC(=O)NCCO` the value was “inactive”.
Still for that read-out and setting: for `c1ccccc1` the value was “inactive”; for `Nc1ccc(C(=O)OCC(O)CO)cc1` (stereo not given), “inactive”; for `CCCCCCCCOC(C)=O`, “inactive”.
The same measure, in the same setting: for `CC(C)C(=O)c1ccccc1` the value was “inactive”.
Consider `c1ccc(CNc2ncnc3nc[nH]c23)cc1`, for which the Potency result was “inactive”.
Consider `Nc1cc(S(=O)(=O)O)ccc1S(=O)(=O)O`, for which the Potency result was “inactive”.
Consider `CCCCC[Si](OCC)(OCC)OCC`, for which the Potency entry is “inactive”.
Still for that read-out and setting: with `CN=C(NC#N)NCCSCc1csc(N=C(N)N)n1` the entry was “inactive”.
The same measure, in the same setting: with `CN[C@@H]1[C@H](O)[C@H](NC)[C@H]2O[C@@]3(O)C(=O)C[C@@H](C)O[C@H]3O[C@@H]2[C@H]1O` the entry was “inactive”; with `C=CCOC(=O)c1ccc(C(=O)OCC=C)c(C(=O)OCC=C)c1`, “inactive”.
On the same count and under the same terms, with `Cc1nc2ccccc2c(=O)o1` the entry was “inactive”.
`COc1cc2c3cc1Oc1cc(ccc1O)C[C@@H]1c4c(cc(OC)c(O)c4Oc4ccc(cc4)C[C@@H]3N(C)CC2)CC[N+]1(C)C`: the Potency entry is “inactive”.
Same read-out and setting: for `Cc1ccccc1C` the value was “inactive”.
As to `O=C(CN1CCN(Cc2ccc3c(c2)OCO3)CC1)N1c2ccccc2Sc2ccccc21`, the Potency is 4.77 µM (active).
Same read-out and setting: with `CCOC(=O)OCC/C(SC(=O)OCC)=C(\C)N(C=O)Cc1cnc(C)nc1N` the entry was “inactive”.
Consider `O=S(=O)(O)SSS(=O)(=O)O`, for which the Potency entry is “inactive”.
As for `CCC1Nc2cc(Cl)c(S(N)(=O)=O)cc2S(=O)(=O)N1` (stereo not given), the Potency result was “inactive”.
In the case of `O=C(O)Cc1cccc(-c2cc(CCCCCCc3ccc(O[C@H]4O[C@H](CO)[C@@H](O)[C@H](O)[C@@H]4O)c(-c4cccc(CC(=O)O)c4)c3)ccc2O[C@H]2O[C@H](CO)[C@@H](O)[C@H](O)[C@@H]2O)c1`, the activity change, negative = inhibition was -0.102% [at 0.29 µM].
`CC(C)CCO`: the Potency result is “inactive”.
Still for that read-out and setting: for `CC(=O)Nc1ncc([N+](=O)[O-])s1` the value was “inactive”; for `Cc1ccc(S(=O)(=O)NC(=O)NC2CCCCCCC2)cc1`, “inactive”; for `OCCCCCCCl`, “inactive”.
Still for that read-out and setting: with `C1=C\CC/C=C\CC/1` the entry was “inactive”.
On the same count and under the same terms, with `CC1(N)CCC(C(C)(C)N)CC1` (stereo not given) the entry was “inactive”.
